High-throughput results: PubChem, several laboratories
A selection: hits, their analogues and other compounds. The true share with any hit is near 2.8%.
JMJD2C inh: inhibitors of GASC-1 histone demethylase, primary screen, biochemical, fluorescence, DELFIA europium; Lysine-specific demethylase 4C (Homo sapiens), Q9H3R0; GST-JMJD2C(1-420) H3K9me3 demethylation; inhibition, % at 2.35 µM; 330,000 compounds, 0.069% hits; AID 2099, 2009;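 active = more than half of a compound's replicate wells show inhibition beyond 50%, single wells judged on their own value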;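 note: signal counts dimethyl H3K9 product captured on neutravidin plate; 0% = median of DMSO wells and 100% = 0.3 times that DMSO median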
PG9 Ab binder: binders of HIV-1 gp120 antibody PG9, primary screen, biochemical, TR-FRET; TR-FRET gp120-PG9 antibody binding; inhibition, % at 6.7 µM; 360,000 compounds, 0.43% hits; in the data active = inhibition above about 8.5%
NR1D1 modulator: modulators of Rev-erb alpha DNA binding, primary screen, biochemical, FITC-DNA, fluorescence polarization, uHTS; 370,000 compounds, 0.79% hits; AID 1259318, 2017; activity, % at 10 µM; Rev-erbα–FITC-DNA binding, 90 min;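 active = activity above about 14%, limit read from the data; passing the limit was not always enough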;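 note: 0% = DMSO wells with 35 nM protein and 100% = DMSO wells with 750 nM protein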
PP5 inh: PP5 phosphatase inhibitors, primary screen, biochemical, fluorescence | Serine/threonine-protein phosphatase 5 (Homo sapiens), P53041 | purified PP5c, OMFP substrate fluorescence | inhibition, % at 6.7 µM | 320,000 compounds, 0.18% hits | AID 1987, 2009;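 active = inhibition above the campaign's mean inhibition across all tested compounds plus 3 SD, cut at about 9.5% in these data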;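 note: 0% = DMSO only and 100% = 100 µM cantharidin control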
Target sequence (P53041 whole entry, looked up): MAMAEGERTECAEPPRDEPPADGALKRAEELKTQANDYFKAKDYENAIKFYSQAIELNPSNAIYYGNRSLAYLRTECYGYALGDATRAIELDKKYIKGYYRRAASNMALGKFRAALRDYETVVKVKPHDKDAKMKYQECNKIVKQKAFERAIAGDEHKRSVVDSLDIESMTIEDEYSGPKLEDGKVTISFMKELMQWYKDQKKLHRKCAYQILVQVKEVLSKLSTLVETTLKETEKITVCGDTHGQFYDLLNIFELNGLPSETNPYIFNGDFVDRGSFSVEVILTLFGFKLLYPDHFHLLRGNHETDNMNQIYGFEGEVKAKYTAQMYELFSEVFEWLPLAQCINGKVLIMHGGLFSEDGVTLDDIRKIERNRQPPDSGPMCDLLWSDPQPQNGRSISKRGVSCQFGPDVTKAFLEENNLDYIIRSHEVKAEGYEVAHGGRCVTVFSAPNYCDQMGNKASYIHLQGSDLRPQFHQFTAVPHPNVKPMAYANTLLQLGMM
KLK7 zymogen act: proKLK7 zymogen activators, primary screen, biochemical, fluorescence intensity; purified proKLK7, EDANS-DABCYL substrate fluorescence; 100% is mature enzyme control, 0% vehicle; activation, % at 7 µM; 370,000 compounds, 0.9% hits; AID 652039, 2013;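 active = activation above the mean of all tested compounds plus 3 SD, computed per campaign excluding outliers beyond control limits, cut at about 13% in these data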
PP1 counter: PP1-alpha phosphatase inhibitors, primary screen, counter-screen for PP5 inhibitor project, biochemical, fluorescence, OMFP substrate, single point. Serine/threonine-protein phosphatase PP1-alpha catalytic subunit (Homo sapiens), P62136. inhibition, % at 6.7 µM. purified PP1alpha. 320,000 compounds, 0.9% hits. AID 2235, 2010;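 active = inhibition above the mean inhibition of all tested compounds plus 3 SD, computed separately for each screening campaign, cut at about 15% in these data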
Numbers without * were called inactive; / = not tested or not shown; ! = not active in a repeat.

SMILES | JMJD2C inh | PG9 Ab binder | NR1D1 modulator | PP5 inh | KLK7 zymogen act | PP1 counter
Cc1sc(N)nc1-c1ccccc1 | -23 | 0 | 1 | -1 | 1 | -4
COc1ccc(S[C@]2(C(=O)N3CCCC3)CC(=O)N(C(=O)Nc3ccc(C)c(Cl)c3)[C@@H]2c2ccc(OC)cc2)cc1 | / | / | 4 | / | 0 | /
CCOC(=O)CSc1nc(C2CC2)cc(-c2ccc(F)cc2)c1C#N | 51 | -1 | / | 1 | 0 | -1
CCC(C)(C)c1ccc(OCCCC[n+]2ccccc2)c(C(C)(C)CC)c1 | -23 | 0 | 16 | 6 | 0 | 15*
O=C1NC(=Nc2cccc(O)c2)S/C1=C\c1cccc([N+](=O)[O-])c1 | 21 | -1 | 4 | 1 | -1 | 17*
Cc1cccc2c1N(CCCOc1ccccc1)C(=O)C2=O | 7 | 2 | -6 | 2 | 1 | 17*
Nc1[nH]n2c(=O)cc(-c3ccccc3)nc2c1N=Nc1ccc(S(N)(=O)=O)cc1 | 5 | -7 | 16 | 3 | 0 | 16*
O=C(COC(=O)C12CC3CC(CC(C3)C1)C2)Nc1nc2c(F)c(F)c(F)cc2s1 | -17 | -1 | -1 | 4 | 0 | 3
Cc1ccc(Cn2cc(CN3[C@H](CC(C)C)COc4cc(Br)ccc4S3(=O)=O)nn2)cc1 | / | / | -1 | / | 0 | /
COC(=O)c1cc2c(c3c4cc(F)ccc4n(S(=O)(=O)c4cccc(C)c4)c13)C(=O)N(c1ccc(OC)cc1)C2 | / | 0 | 7 | / | 0 | /
O=c1cc(-c2ccccc2Cl)oc2c(NS(=O)(=O)c3cc(Cl)cc(Cl)c3O)ccc(O)c12 | 7 | / | / | 1 | / | 27*
COC(=O)c1ccc(C2C(C(=O)c3cc4ccccc4o3)=C(O)C(=O)N2c2cc(C)on2)cc1 (stereo not drawn) | 4 | 4 | 3 | -4 | 0 | 27*
N#Cc1ccc(N=c2ssnc2Cl)cc1 | 58*! | 4 | 2 | -2 | 1 | -3
N#Cc1c(N2CCN(C(=O)c3ccccc3)CC2)nc(-c2ccccc2)c2c1CCCC2 | -12 | 2 | 12 | 1 | -30 | 16*
O=C(NCC1CCCO1)c1cn(Cc2ccccc2)nc1-c1ccc(Cl)cc1 (stereo not drawn) | 0 | 0 | -2 | -1 | 0 | -3
N#Cc1ccc(OCCCN2CCC(C(O)(c3ccccc3)c3ccccc3)CC2)cc1 | / | -1 | -6 | / | 1 | /
O=C1CC(=C2c3ccccc3-c3ccccc32)C(=O)N1CCN1CCN(c2cccc(Cl)c2)CC1 | 1 | -1 | 1 | 4 | -1 | 16*
COc1cc(C2C(C(=O)c3cc4ccccc4o3)=C(O)C(=O)N2c2cc(C)on2)cc(OC)c1OC (stereo not drawn) | 15 | 2 | -2 | 2 | 2 | 17*
CCN1/C(=C/C=C/C=C/c2sc3ccccc3[n+]2CC)Sc2ccccc21 | -8 | / | / | 5 | / | 47*
COc1ccc(-c2[nH]c(-c3ccc(Cl)cc3)nc2SCC(=O)Nc2nccs2)cc1 | 0 | 1 | 0 | 5 | 0 | 16*
CCN(CC)CC(C)CNC(=O)C1(O)c2ccccc2NC(=O)N1c1ccc(Cl)c(Cl)c1 (stereo not drawn) | -1 | 0 | -1 | 2 | 0 | 15*
CCCOC(=O)c1ccc(NC(=O)COC)cc1 | -1 | 1 | 3 | 1 | 1 | 2
CCc1cc2c(=O)[nH]c(Cc3ccccc3)nc2s1 | 1 | 0 | 1 | 2 | 0 | -2
S=C(Nc1ccc2nc(-c3ccccn3)c(-c3ccccn3)nc2c1)N1CCCCCC1 | -18 | -2 | -1 | 2 | 6 | 3
CCOC(=O)C(C)Sc1nc(-c2ccccn2)ncc1OC (stereo not drawn) | -3 | -2 | -2 | 2 | -1 | 13
CCN(CC)c1ccc(-c2sc(Nc3ccccc3)n[n+]2-c2ccc(F)cc2)cc1 | 19 | 6 | 6 | 4 | -1 | 17*
Cc1cccn2c(=O)c3cc(C(=O)NCCc4ccccc4)c(=N)n(CC4CCCO4)c3nc12 (stereo not drawn) | -3 | 0 | 3 | 2 | -4 | 1
